These results are taken from PubChem BioAssay (NCATS).

Experiment [1] deals with Lysosomal acid glucosylceramidase (Homo sapiens) (UniProt P04062). In words: Glucocerebrosidase-p2 (AID 348; in the data active = potency below about 10 µM; note: potency is the fitted concentration of half-maximal effect). Particulars: purified GBA, blue fluorogenic substrate, 40 min. In outline:
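Compounds titrated from 0.6 nM upwards against 0.2 nM enzyme in pH 5.9 citric acid/KH2PO4, taurocholate, tween-20; blue fluorogenic substrate 80 uM, 40 min room temperature, stopped and read Ex 365/Em 440 for AC50.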

The nature of experiment [2]: AP1 Signaling Pathway (AID 357; active = well fitted curve in either direction with a large enough effect, not every such curve was filed as active; note: % is set by controls: 0 for no effect and ±100 for the full control effect). Particulars: ME-180 AP-1-bla reporter, EGF-induced, beta-lactamase ratio, 5 h; at 7.69 µM (top of the series) unless noted. In outline: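 AP-1-bla ME-180 cells with beta-lactamase reporter under AP-1 response element, stimulated with EC50 EGF; compounds titrated, 5 hours at 37 degrees Celsius. CCF4 read at 460/530 nm ratio; positive and negative modulators judged by AC50.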

Experiment [3] addresses Cytochrome P450 1A2 (Homo sapiens) (UniProt P05177). As to the kind of experiment: p450-cyp1a2 (AID 410).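 For activity change, negative = inhibition: -100% = full effect of reference inhibitor.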 Note: potency is the fitted concentration of half-maximal effect. Particulars: recombinant CYP1A2, luciferin-ME demethylation, luminescence; series mostly up to 57 µM. In outline:
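Human CYP1A2 (20nM) demethylated Luciferin-ME at its Km (100uM) in 100mM KPO4. After 10 min compound preincubation, NADPH regeneration ran the reaction 60 min at room temperature. Luciferin was read by luminescence, normalized to 57 uM furafylline.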

Experiment [4] in a line: NFAT Signaling Pathway (AID 444; active = well fitted curve in either direction with a large enough effect, not every such curve was filed as active;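 note: carbachol stimulus at about its EC50 of 1 µM final; % is set by controls: 0 for no effect and ±100 for the full control effect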). Particulars: Jurkat NFAT-bla M1, carbachol, beta-lactamase ratio, 5 h; at 7.69 µM (top of the series) unless noted. In outline:
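Jurkat cells carrying an NFAT-driven β-lactamase reporter and co-transfected muscarinic M1 receptor were treated with compound plus carbachol (1 uM final, an EC50 level) for 5 h at 37 °C. CCF4 loading followed for 1 h at RT; 460/530 nm ratio gave %activity.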

Experiment [5] is described as follows: Stat Signaling Pathway (AID 446; active = well fitted curve in either direction with a large enough effect, not every such curve was filed as active;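 note: ME-180 cervical cancer cells given 40 pM IL-6 alongside compound; SIE-controlled beta-lactamase reporter measured as 460/530 nm FRET emission ratio; % is set by controls: 0 for no effect and ±100 for the full control effect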). Particulars: ME-180 SIE beta-lactamase reporter, IL-6 stimulated, 5 h; at 7.69 µM (top of the series) unless noted. In outline:
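IL-6/STAT signaling read in ME-180 cells via an SIE beta-lactamase reporter. Stimulus was 40 pM IL-6 (its AC50) for 5 hrs, so both activation and inhibition register.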

The target of experiment [6] is Glucocorticoid receptor (Homo sapiens) (UniProt P04150). In words: GR-EFC Redistribution (AID 451). Note: potency is the fitted concentration of half-maximal effect. As to conditions: CHO-K1 GR-EFC translocation, beta-gal luminescence, 2 h. In outline:
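CHO-K1 cells stably expressing nuclear-localized β-gal enzyme acceptor and GR fused C-terminally to the enzyme donor fragment; ligand-driven nuclear translocation restores β-gal by complementation. Compounds titrated up to 46 uM final, 2 h at 37 °C; luminescence read.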

The target of experiment [7] is Mitogen-activated protein kinase 10 (Mus musculus) (UniProt Q61831). As to the kind of experiment: JNK3 AlphaScreen Assay (AID 530; active = well fitted curve in either direction with a large enough effect, not every such curve was filed as active;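 note: kinase came from lysate of stimulated human HepG2 cells; % is set by controls: 0 for no effect and ±100 for the full control effect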). Particulars: JNK3 lysate, c-Jun phosphorylation; series mostly up to 57.1 µM. In outline: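 JNK3 came from HepG2 lysates pre-activated with IL-1beta and TNF-alpha and phosphorylated biotinylated GST-cJun (1-79) at 10 uM ATP, pH 7.6, room temperature. Compounds were titrated. AlphaScreen signal used anti-phospho-cJun (Ser73) antibody.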
(In general: In Alpha technology, singlet oxygen from a donor bead excites a nearby acceptor bead.)

Experiment [8] deals with 3',5'-cyclic-AMP phosphodiesterase 4B (Homo sapiens) (UniProt Q07343). As to the kind of experiment: qHTS Assay for Inhibitors of PDE-IV (AID 607; active = well fitted activation curve with a large enough effect in the main read-out, with a control signal flat, not every such curve was filed as active; note: % of control where 0% means no effect). As to conditions: HEK293 ACTOne CNG channel cells, membrane potential fluorescence; series mostly up to 22.9 µM. In outline:
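Live HEK293 cells with a modified cyclic nucleotide-gated (CNG) channel report intracellular cAMP via membrane-potential dye fluorescence (ex 535/em 590 nm). Endogenous PDE-IV was targeted. Compounds were tested at up to 22.9 uM final; RO 20-1724 100 uM served as control.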
(In general: qHTS replaces the single test concentration by a dilution series.)

In experiment [9] the target is Cytochrome P450 2D6 (Homo sapiens) (UniProt P10635). In words: qHTS Assay for Inhibitors and Substrates of Cytochrome P450 2D6 (AID 891; active = well fitted curve in the direction sought with a large enough effect; an effect the other way counts as inactive or inconclusive; note: potency is the fitted concentration of half-maximal effect; nearly all actives have a fitted effect of over 60% in size). Particulars: recombinant CYP2D6, luciferin-ME EGE luminescence; series mostly up to 57.1 µM. In outline: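 Human CYP2D6 (5 nM) with 30 uM Luciferin-ME EGE (at Km) in 100 mM KPO4, compound preincubated 10 min, then NADPH regeneration system for 60 min at room temperature. Luciferin read by luminescence; normalized to 1.43 uM quinidine.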

Experiment [10] can be described thus: qHTS Assay for Lipid Storage Modulators (AID 1519). As to conditions: Drosophila S3 cells, BODIPY lipid droplet/cell ratio, laser cytometry, cells loaded with oleic acid; for activity change, negative = inhibition: at 57.5 µM (top of the series). In outline:
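Cells seeded at 5,000 per well were treated with compounds over a concentration series and loaded with oleic acid (400 uM, as added). Lipid droplet fluorescence (488 nm excitation, 500-530 nm channel) was read by laser-scanning cytometry and normalized to 20 uM Triacsin C.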

Experiment [11] in a line: Primary qHTS for small molecule stabilizers of the endoplasmic reticulum resident proteome: Secreted ER Calcium Modulated Protein (SERCaMP) assay (AID 1508630; active = well fitted curve in the direction sought with a large enough effect; an effect the other way counts as inactive or inconclusive; note: % is set by controls: 0 for no effect and ±100 for the full control effect). As to conditions: SH-SY5Y GLuc-SERCaMP (Gaussia luciferase released on ER calcium loss) secretion, thapsigargin, luminescence; series mostly up to 38.4 µM. In outline:
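GLuc-SERCaMP-expressing SH-SY5Y cells, pretreated 16 h with compound, are challenged with thapsigargin to empty ER calcium stores; after 4 h, coelenterazine is added directly to the medium and luminescence is imaged.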

Experiment [12] concerns the target Cytochrome P450 2C9 (Homo sapiens) (UniProt P11712). As to the kind of experiment: qHTS Assay for Inhibitors and Substrates of Cytochrome P450 2C9 (AID 883; active = well fitted curve in the direction sought with a large enough effect; an effect the other way counts as inactive or inconclusive; note: nearly all actives have a fitted effect of over 60% in size; note: potency is the fitted concentration of half-maximal effect). Particulars: recombinant CYP2C9, luciferin-H luminescence, 60 min; series mostly up to 57.1 µM. In outline:
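A luminogenic readout tracked human CYP2C9 (10nM) converting deoxyluciferin (100uM, at KM) in 25mM KPO4 during 60 min at 37C with regenerated NADPH. Values normalized to 57uM sulphaphenazole as complete inhibition.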

Experiment [13] concerns the target Cytochrome P450 3A4 (Homo sapiens) (UniProt P08684). As to the kind of experiment: qHTS Assay for Activators of Cytochrome P450 3A4 (AID 885; active = well fitted curve in the direction sought with a large enough effect; an effect the other way counts as inactive or inconclusive; note: nearly all actives have a fitted effect of over 65% in size). As to conditions: recombinant CYP3A4, Luciferin-PPXE luminescence, 60 min; series mostly up to 57.1 µM. In outline: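 Quantitative HTS format: compounds preincubated with 20nM human CYP3A4 and Luciferin-PPXE substrate at KM, reaction started by NADPH regeneration, stopped after 60 min, luciferase luminescence read 20 min later.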

Experiment [14] addresses Cytochrome P450 2C19 (Homo sapiens) (UniProt P33261). As to the kind of experiment: qHTS Assay for Inhibitors and Substrates of Cytochrome P450 2C19 (AID 899; active = well fitted curve in the direction sought with a large enough effect; an effect the other way counts as inactive or inconclusive; note: potency is the fitted concentration of half-maximal effect; nearly all actives have a fitted effect of over 60% in size). As to conditions: recombinant CYP2C19, luciferin-H EGE luminescence; series mostly up to 57.1 µM. In outline:
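NADPH-dependent conversion of Luciferin-H EGE (10uM, at KM) by 5nM enzyme in 50mM KPO4, 60 min at 37C following 10 min compound preincubation. Stopped with luciferin detection buffer; luminescence read after 20 min.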

Experiment [15] concerns the target Glucocorticoid receptor (Homo sapiens) (UniProt P04150). As to the kind of experiment: GR-GFP Redistribution (AID 450;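 active = compounds whose dose series gives a full or clear partial fitted curve of increased nuclear translocation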; note: potency is the fitted concentration of half-maximal effect). As to conditions: U2OS GR-GFP nuclear translocation, laser cytometry, 2 h.
Experiment [16] is described as follows: qHTS Assay for Identification of Small Molecule Agonists for Hypoxia Response Element Signaling Pathway (AID 914; active = well fitted activation curve with a large enough effect in the signal ratio, with a control signal flat, not every such curve was filed as active; the % refers to the signal ratio; note: potency is the fitted concentration of half-maximal effect). Particulars: ME-180 (cervical carcinoma) HRE-bla reporter, beta-lactamase ratio, CoCl2, 17 h; activation: stronger effect = higher value. In outline:
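A beta-lactamase reporter under hypoxia response element control in ME-180 cells served as the system. Compound titrations plus EC50 CoCl2 ran 17 h at 37 degrees Celsius; AC50 values were fitted from %Activity.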

Experiment [17] deals with Ubiquitin carboxyl-terminal hydrolase 1 (Homo sapiens) (UniProt O94782). As to the kind of experiment: Inhibitors of USP1/UAF1: Pilot qHTS (AID 504865; active = well fitted curve in the direction sought with a large enough effect; an effect the other way counts as inactive or inconclusive;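 note: rhodamine fluorescence freed from ubiquitin-rhodamine substrate followed over time; top concentration of the series differs between compounds; % is set by controls: 0 for no effect and ±100 for the full control effect; nearly all actives have a fitted effect of over 35% in size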). As to conditions: purified USP1/UAF1, Ub-rhodamine cleavage fluorescence; series mostly up to 54.9 µM. In outline: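 USP1/UAF1 complex (1nM) preincubated with compound 15 min at room temperature, then Ub-Rho substrate (150nM final) added. Fluorescence read kinetically at 480/540 nm, 6 reads every 60 seconds. Buffer: 50mM HEPES pH 7.8, 0.5mM EDTA, 0.1 mg/ml BSA, 1mM TCEP, 0.01% Tween-20.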

Setting [18] is: measured here: cell count channel max response.
The mark [19] stands for this setting: measured here: lipid channel max response.

Inconclusive results are not listed. Calls of active or inactive are those of the source. Unless noted, calls come from the whole dose curve.

Chain of 3',5'-cyclic-AMP phosphodiesterase 4B (Homo sapiens) (Q07343 whole entry, looked up): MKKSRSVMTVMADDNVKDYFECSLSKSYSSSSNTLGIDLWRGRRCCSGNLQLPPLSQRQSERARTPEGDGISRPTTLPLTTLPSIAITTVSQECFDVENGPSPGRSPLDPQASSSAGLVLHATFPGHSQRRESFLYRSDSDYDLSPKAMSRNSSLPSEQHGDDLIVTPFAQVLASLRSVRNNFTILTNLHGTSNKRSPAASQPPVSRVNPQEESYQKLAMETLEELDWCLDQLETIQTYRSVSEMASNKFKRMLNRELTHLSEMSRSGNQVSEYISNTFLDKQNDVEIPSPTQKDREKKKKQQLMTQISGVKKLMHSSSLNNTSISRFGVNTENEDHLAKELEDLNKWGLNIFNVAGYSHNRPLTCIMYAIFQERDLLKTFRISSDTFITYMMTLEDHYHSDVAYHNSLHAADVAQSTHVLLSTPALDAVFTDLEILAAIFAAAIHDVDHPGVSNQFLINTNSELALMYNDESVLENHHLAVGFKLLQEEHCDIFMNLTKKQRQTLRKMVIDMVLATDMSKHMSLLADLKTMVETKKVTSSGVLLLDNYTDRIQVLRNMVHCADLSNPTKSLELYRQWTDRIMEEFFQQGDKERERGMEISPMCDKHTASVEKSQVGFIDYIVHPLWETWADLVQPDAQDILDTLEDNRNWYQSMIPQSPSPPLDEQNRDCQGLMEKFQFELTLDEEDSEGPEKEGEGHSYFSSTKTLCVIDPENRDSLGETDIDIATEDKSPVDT
Chain of Glucocorticoid receptor (Homo sapiens) (P04150 whole entry, looked up, the tested form may be a part): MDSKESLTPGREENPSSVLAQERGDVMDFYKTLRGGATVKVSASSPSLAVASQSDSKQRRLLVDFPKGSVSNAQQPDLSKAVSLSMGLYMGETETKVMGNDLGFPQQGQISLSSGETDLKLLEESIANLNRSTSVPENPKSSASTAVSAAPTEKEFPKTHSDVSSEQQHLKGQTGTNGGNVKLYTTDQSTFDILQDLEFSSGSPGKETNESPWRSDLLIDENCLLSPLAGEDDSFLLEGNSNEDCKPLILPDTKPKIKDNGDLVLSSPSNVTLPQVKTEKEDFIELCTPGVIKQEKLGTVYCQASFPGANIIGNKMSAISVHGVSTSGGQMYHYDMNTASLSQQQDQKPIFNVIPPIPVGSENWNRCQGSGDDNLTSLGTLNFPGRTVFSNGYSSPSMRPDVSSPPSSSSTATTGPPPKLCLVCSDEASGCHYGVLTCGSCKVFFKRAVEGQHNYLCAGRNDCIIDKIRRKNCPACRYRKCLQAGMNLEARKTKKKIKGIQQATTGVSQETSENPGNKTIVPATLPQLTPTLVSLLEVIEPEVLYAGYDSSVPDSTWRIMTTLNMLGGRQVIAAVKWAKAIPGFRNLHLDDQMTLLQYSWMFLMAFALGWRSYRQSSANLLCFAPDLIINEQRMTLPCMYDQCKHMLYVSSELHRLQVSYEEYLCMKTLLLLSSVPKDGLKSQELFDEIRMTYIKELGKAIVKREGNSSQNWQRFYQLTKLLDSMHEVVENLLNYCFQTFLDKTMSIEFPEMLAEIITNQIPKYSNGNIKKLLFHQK
Chain of Cytochrome P450 1A2 (Homo sapiens) (P05177 whole entry, looked up): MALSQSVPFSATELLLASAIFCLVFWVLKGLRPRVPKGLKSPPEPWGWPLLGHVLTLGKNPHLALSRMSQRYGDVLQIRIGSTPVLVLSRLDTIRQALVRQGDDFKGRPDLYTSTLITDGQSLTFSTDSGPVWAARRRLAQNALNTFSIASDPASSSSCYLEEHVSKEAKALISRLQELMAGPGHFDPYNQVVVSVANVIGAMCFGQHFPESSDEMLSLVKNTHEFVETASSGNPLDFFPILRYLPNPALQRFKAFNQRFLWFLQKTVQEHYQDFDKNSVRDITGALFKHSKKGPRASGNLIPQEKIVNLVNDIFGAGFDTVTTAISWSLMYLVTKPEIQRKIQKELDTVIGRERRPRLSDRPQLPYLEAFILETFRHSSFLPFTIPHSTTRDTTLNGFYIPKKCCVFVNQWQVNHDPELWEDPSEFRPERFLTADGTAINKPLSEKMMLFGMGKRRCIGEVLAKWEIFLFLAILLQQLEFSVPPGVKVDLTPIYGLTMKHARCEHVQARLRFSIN
Chain of Lysosomal acid glucosylceramidase (Homo sapiens) (P04062 whole entry, looked up): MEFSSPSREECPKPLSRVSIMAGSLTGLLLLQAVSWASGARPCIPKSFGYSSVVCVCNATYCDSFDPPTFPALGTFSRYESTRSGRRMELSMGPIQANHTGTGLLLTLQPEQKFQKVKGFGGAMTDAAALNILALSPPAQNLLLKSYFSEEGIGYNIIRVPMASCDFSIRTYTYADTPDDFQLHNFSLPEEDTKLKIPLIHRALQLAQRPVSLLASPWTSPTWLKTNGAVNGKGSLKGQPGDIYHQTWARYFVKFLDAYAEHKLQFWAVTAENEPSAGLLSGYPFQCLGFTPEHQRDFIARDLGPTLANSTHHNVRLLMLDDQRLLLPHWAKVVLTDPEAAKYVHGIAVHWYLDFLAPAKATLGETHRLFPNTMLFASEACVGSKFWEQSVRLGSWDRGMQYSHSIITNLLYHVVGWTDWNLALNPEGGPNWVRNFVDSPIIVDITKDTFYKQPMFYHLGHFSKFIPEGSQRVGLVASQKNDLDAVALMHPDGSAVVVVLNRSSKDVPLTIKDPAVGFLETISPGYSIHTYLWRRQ
Chain of Cytochrome P450 3A4 (Homo sapiens) (P08684 whole entry, looked up): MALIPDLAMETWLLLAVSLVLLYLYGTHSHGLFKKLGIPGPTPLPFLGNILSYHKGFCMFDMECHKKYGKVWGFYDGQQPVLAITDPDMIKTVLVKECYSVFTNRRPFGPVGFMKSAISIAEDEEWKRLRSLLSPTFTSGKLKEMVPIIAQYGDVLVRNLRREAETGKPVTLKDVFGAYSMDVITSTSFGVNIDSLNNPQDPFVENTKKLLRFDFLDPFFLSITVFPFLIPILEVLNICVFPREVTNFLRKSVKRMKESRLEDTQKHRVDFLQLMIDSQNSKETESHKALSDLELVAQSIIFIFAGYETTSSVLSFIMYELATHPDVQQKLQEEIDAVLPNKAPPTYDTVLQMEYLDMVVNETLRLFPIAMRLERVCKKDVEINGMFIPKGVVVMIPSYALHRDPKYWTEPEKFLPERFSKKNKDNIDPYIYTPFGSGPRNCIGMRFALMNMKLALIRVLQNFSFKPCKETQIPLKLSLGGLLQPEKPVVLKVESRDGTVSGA
Chain of Cytochrome P450 2D6 (Homo sapiens) (P10635 whole entry, looked up): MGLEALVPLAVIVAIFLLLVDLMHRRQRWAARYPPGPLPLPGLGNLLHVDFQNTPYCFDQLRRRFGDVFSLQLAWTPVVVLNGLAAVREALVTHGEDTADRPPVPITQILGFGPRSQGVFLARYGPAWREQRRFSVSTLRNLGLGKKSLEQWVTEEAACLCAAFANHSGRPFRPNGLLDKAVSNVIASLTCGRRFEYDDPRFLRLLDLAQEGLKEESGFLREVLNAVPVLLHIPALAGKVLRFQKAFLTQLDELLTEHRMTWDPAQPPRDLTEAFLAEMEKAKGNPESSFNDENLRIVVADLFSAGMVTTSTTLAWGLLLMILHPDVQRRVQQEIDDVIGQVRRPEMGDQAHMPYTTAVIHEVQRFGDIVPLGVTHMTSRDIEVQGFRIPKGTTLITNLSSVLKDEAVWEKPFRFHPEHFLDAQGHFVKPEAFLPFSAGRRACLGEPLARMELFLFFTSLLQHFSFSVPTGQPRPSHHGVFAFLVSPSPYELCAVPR
Chain of Cytochrome P450 2C9 (Homo sapiens) (P11712 whole entry, looked up): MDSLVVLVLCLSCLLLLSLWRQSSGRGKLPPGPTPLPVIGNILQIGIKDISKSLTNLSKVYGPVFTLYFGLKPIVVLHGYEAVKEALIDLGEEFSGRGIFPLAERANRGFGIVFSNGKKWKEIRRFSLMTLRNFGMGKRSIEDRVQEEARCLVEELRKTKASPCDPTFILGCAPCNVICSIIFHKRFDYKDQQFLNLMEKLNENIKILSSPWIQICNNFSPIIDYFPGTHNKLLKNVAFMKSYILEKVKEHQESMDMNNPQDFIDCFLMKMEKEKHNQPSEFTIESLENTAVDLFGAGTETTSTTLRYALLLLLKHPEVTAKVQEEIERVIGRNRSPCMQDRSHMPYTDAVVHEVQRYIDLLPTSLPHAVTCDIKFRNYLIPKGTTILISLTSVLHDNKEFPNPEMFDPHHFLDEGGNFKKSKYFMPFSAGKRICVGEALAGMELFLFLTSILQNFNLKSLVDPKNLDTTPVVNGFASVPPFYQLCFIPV
Chain of Ubiquitin carboxyl-terminal hydrolase 1 (Homo sapiens) (O94782 whole entry, looked up): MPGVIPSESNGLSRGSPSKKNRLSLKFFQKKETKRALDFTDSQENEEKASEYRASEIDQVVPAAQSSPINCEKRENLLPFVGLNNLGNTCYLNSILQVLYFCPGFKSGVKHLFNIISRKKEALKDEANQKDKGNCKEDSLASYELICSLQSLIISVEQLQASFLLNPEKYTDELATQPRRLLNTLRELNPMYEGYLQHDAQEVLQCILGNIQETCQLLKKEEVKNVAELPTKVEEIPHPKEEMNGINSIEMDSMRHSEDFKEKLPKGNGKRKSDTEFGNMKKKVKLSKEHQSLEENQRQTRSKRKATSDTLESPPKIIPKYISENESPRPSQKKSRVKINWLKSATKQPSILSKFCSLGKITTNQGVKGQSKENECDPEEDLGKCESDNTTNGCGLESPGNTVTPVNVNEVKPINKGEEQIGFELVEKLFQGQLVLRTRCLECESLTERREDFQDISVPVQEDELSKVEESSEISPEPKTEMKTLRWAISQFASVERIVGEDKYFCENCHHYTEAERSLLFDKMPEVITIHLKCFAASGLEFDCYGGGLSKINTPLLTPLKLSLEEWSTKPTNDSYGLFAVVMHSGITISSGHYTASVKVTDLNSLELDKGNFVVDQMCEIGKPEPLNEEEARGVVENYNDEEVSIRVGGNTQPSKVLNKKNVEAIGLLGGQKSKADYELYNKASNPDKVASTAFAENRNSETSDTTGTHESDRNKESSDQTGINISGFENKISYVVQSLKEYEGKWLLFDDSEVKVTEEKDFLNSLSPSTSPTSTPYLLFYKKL

Regarding `CC(=O)N1CCC2(CC1)CCN(C(=O)Nc1cccc(F)c1)CC2`, the Potency in [1] is > 11.4 µM (inactive); in experiment [6], > 46 µM (inactive); in experiment [9] it was 3.16 µM (active). Further, the activity change, negative = inhibition in experiment [2] is -10.4% (inactive); in experiment [4] it was 8.58% (inactive); in [10], 3% (inactive). The Potency result in experiment [3], in experiment [8] and in [11] was “inactive” in each case. In experiment [5], the activity, negative = inhibition is -7.06% (inactive). The outcome in experiment [7] was inactive. Also, the max response is 11% in experiment [10] (setting [18]) and 16.9% in experiment [10] (setting [19]).

Consider `CS(=O)(=O)N1CCC2(CC1)CN(c1cccc(-c3ccccc3)c1)C2`, for which the Potency in experiment [1] is > 11.4 µM (inactive); in experiment [3], 5.01 µM (active); in [6], > 46 µM (inactive). Further, the activity change, negative = inhibition in experiment [2] is 6.38% (inactive); in experiment [4] it was 9.12% (inactive); in experiment [10], -16.1% (inactive). Also, the activity, negative = inhibition in experiment [5] was -14.9% (inactive). The Potency result in experiment [8], in [12] and in [11] was “inactive” throughout. Moreover, the max response in experiment [10] (setting [18]) is -11.7%; in experiment [10] (setting [19]), -21%.

As to `CS(=O)(=O)N1CCC2(CC1)CN(Cc1nccs1)C2`, the Potency is > 11.4 µM (inactive) in experiment [1], 6.31 µM (active) in [3] and > 46 µM (inactive) in [6]. The results for the activity change, negative = inhibition in [2], in experiment [4] and in experiment [10] were -7.04% (inactive), 11.5% (inactive) and 3.27% (inactive), respectively. The activity, negative = inhibition in experiment [5] is 6.32% (inactive). Also, the Potency entry in experiment [8] and in experiment [11] was “inactive” each time. Further, the max response in experiment [10] (setting [18]) is 13.6%; in experiment [10] (setting [19]), 18.5%.

As to `Cn1cccc1C(=O)N1CCC2(CCCN(c3ccccc3)C2)CC1`, the Potency in experiment [1] was > 11.4 µM (inactive); in [3] it was 10 µM (active); in experiment [6], > 46 µM (inactive); in experiment [14] it was 7.94 µM (active). The activity change, negative = inhibition in experiment [2] was -3.96% (inactive); in experiment [4] it was 5.63% (inactive); in experiment [10], 1.89% (inactive). Moreover, the activity, negative = inhibition in experiment [5] was -6.3% (inactive). Besides, the Potency result in experiment [8], in experiment [13] and in experiment [11] was “inactive” throughout. Further, the max response in experiment [10] (setting [18]) came out at 1.38%; in experiment [10] (setting [19]) it was 7.11%.

Consider `Cn1cccc1C(=O)N1CCC[C@@]2(CCN(Cc3cc(C(F)(F)F)cc(C(F)(F)F)c3)C2)C1`, for which the Potency in experiment [1] is > 11.4 µM (inactive); in experiment [6], > 46 µM (inactive); in [9], 3.98 µM (active). Moreover, the Potency result in experiment [3], in experiment [8], in [13] and in experiment [11] was “inactive” each time. The activity change, negative = inhibition in experiment [4] is 7.04% (inactive); in experiment [10] it was -3.99% (inactive). In experiment [5], the activity, negative = inhibition is 8.87% (inactive). Also, the compound was classed as inactive in [7]. Also, the values for the max response in [10] (setting [18]) and in [10] (setting [19]) were -0.0419% and -1.35%, respectively.

For the compound `O=c1c(-c2cc(F)cc(F)c2)nc2cnc(N3CCNCC3)nc2n1C1CC1`, the Potency in experiment [1] was > 11.4 µM (inactive); in [3] it was 3.16 µM (active); in [15], > 9.22 µM (inactive); in experiment [6], > 46 µM (inactive); in experiment [12], 0.158 µM (active); in experiment [16], 2.51 µM (active). Moreover, in experiment [7], the compound was classed as inactive. Further, the Potency result in experiment [8], in [13], in experiment [17] and in [11] was “inactive” each time. In experiment [10], the activity change, negative = inhibition was 2.24% (inactive). The figures for the max response in experiment [10] (setting [18]) and in experiment [10] (setting [19]) were 4.49% and 4.55%, respectively.

Regarding `CC(=O)N1CCC2(CCN(Cc3cc(C(F)(F)F)cc(C(F)(F)F)c3)CC2)CC1`, the Potency in experiment [1] was > 11.4 µM (inactive); in experiment [3] it was 15.8 µM (active); in [6], > 46 µM (inactive). Moreover, the activity change, negative = inhibition in [4] was -19.4% (inactive); in experiment [10], 2.13% (inactive). In [5], the activity, negative = inhibition is 8.31% (inactive). Further, in experiment [7], the compound was classed as inactive. The Potency result in [8] and in experiment [11] was “inactive” throughout. The figures for the max response in experiment [10] (setting [18]) and in experiment [10] (setting [19]) were 6.37% and 10.7%, respectively.
